KCC2 mod = KCC2 (human) Cl- transport modulation; Q9H2X9; KCC2 cells, thallium flux FluoZin-2 fluorescence; B-score of Tl+ flux slope (higher = more flux/activation; lower = inhibition) at 10 µM; hit rate 2.2% among 190,000;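 active means thallium flux slope and its plate-corrected score both differing from the plate sample mean at a set confidence after two filtering rounds, in either direction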;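 further: slope of fluorescence scaled to starting intensity during 10 to 20 s after thallium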
WT yeast gro inh = growth inhibition of WT yeast, mitochondrial fusion screen. hit rate 2.1% among 190,000. inhibition, % at 10 µM. mitochondrial fusion phenotypic screen, WT strain; in the data active means inhibition above about 58%; tested in S. cerevisiae
ROMK mod = human ROMK K+ channel modulation, primary screen; AID 1918; B-score at 10 µM; P48048; hit rate 2% among 130,000; Tet-inducible ROMK, thallium flux fluorescence; actives lie on both sides;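 active means signal ratio slope over the read window, or its plate-corrected B-score, at least 3 SD from the plate mean, either direction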;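 further: B-score of the F/F0 ratio slope over 7 to 12 s after thallium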
Target sequence (P48048 whole entry, looked up): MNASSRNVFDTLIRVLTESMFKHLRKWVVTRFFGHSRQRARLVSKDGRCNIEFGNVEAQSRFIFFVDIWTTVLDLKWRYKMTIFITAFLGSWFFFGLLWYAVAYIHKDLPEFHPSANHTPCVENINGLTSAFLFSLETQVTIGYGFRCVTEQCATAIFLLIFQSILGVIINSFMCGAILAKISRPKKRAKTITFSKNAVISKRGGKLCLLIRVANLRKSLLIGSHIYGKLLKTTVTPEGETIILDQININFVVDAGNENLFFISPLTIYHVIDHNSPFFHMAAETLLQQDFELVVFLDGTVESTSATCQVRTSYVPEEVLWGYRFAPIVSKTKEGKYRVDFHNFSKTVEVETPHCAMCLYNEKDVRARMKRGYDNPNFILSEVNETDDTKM
m-calpain inh = blocks pig calpain II enzyme activity; purified calpain II, fluorogenic peptide substrate, 30 min; inhibition, % at 16 µM; hit rate 0.37% among 220,000;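 active means inhibition above about 50%, limit read from the data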
Lmaj promast = Leishmania major promastigote growth inhibition; Leishmania major promastigotes, resazurin fluorescence viability; hit rate 9% among 200,000; inhibition, % at 10 µM; in the data active means inhibition above about 50%;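 further: promastigotes grown with compound for 44 hours at 28 °C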
Numbers stand for hits; n = inactive; x = no result given. Most compounds without a hit are left out; they make up all but 12% or so of the library.

SMILES | KCC2 mod | WT yeast gro inh | ROMK mod | m-calpain inh | Lmaj promast
CC1S/C(=N\N=C\c2cccc([N+](=O)[O-])c2)N(C(C)(C)C)C1=O (stereo not given) | n | x | n | n | x
Cn1c(/C(C#N)=C/c2ccncc2)nc2ccccc21 | n | n | -3.6 | n | n
Cc1cccc(C(C)(C)C)c1OCCOCCN1CCCC1 | n | n | n | n | n
Cc1ccc(-c2nn(CC(N)=O)c(=O)c3ccccc23)cc1S(=O)(=O)N(C)C | x | n | n | n | n
COc1ccc(NC(=S)NNc2ccc(S(=O)(=O)Nc3ccccc3C(=O)O)cc2[N+](=O)[O-])cc1 | n | x | x | n | x
Oc1ccc(/C=N/NC(=S)Nc2cccnc2)c(O)c1O | n | x | x | n | x
CC(C)CC(=O)Nc1ccccc1-c1nnn(CC(=O)N2CCc3ccccc3C2)n1 | -3.8 | n | x | n | n
Cc1nn(CCCC(=O)Nc2c(F)cc(F)cc2Br)c(C)c1[N+](=O)[O-] | n | n | n | n | n
N=C(N)N=Nc1c(O)[nH]c2ccc(Br)cc12 | n | n | n | n | n
O=C(CSc1nc2ccccc2s1)N1CCCCC1 | n | n | n | n | n
CCn1c(O)c(N=NC(=O)CNc2cccc(C)c2)c2ccccc21 | 5.6 | n | x | n | n
CCNc1nc(NCC)nc(N/N=C/c2ccc([N+](=O)[O-])o2)n1 | n | n | n | n | 97.7
Cc1sc2nc(CSc3n[nH]c(N)n3)[nH]c(=O)c2c1C | n | n | n | n | n
O=C(CCl)Nc1ccccc1Sc1ccccc1 | n | n | n | n | 54.4
COc1ccccc1N(CC(O)Cn1nc(C)cc1C)S(=O)(=O)c1ccccc1 (stereo not given) | x | n | x | n | n
COc1ccc2cc3cc(C(=O)Nc4ccccc4N4CCN(C)CC4)oc3nc2c1 | x | n | x | n | 100
CCOC(=O)c1ccc(CNC(=O)Cn2nnc(-c3ccc(C)cc3)n2)o1 | n | n | x | n | n
Cc1ccc(-c2cc(-c3ccccc3C)[nH]n2)c(O)c1 | n | 65.2 | n | n | n
Cc1ccc(C(c2nnnn2C2CCCC2)N2CCN3CCCC3C2)cc1 (stereo not given) | n | n | x | n | 87
COc1cc(/C=C/C(=O)Nc2ccc(N3CCCCC3)c(S(=O)(=O)Nc3ccccc3Cl)c2)cc(OC)c1OC | n | n | n | n | 53
CCOc1cc(C2c3c(oc4ccccc4c3=O)C(=O)N2c2nccs2)ccc1O (stereo not given) | n | x | x | n | x
Cc1ccc(-c2c(C)sc3ncn(CC(=O)N4CCOCC4)c(=O)c23)cc1C | n | x | x | n | x
FC(F)(F)c1n[nH]c(=S)n1/N=C/c1ccco1 | n | n | x | n | n
O=C1C(=O)c2ccc(-c3ccccc3)cc2-c2ccccc21 | n | n | n | n | 100
COc1ccc(-c2nn(-c3ccccc3)cc2/C=N/N=C(N)N)cc1OC | n | n | n | n | n
SMILES | KCC2 mod | WT yeast gro inh | ROMK mod | m-calpain inh | Lmaj promast
Fc1cccc(NC(=S)N2CCn3cccc3C2c2cccnc2)c1 (stereo not given) | n | n | n | n | 92.4
CCOC(=O)c1ccc(N2NC(=O)/C(=C/c3ccc(OC(=O)c4ccco4)c(OC)c3)C2=O)cc1 | n | n | n | n | 60.7
COc1ccc(-c2csc(N)n2)cc1 | n | n | n | n | n
CNCCCOc1ccc2c(c1)CCC2 | n | n | n | n | n
O=C1OC(N2CCN(C/C=C/c3ccccc3)CC2)c2ccccc21 (stereo not given) | n | n | x | n | 56
Cc1ccc(C(C)NC(=O)c2ccco2)cc1 (stereo not given) | x | n | n | n | n
CC(C)(C)c1ccccc1NC(=O)Cn1c(=O)cnc2ccccc21 | n | n | n | n | 54.9
Cc1ccc2ncnc(Nc3ccc(C)c(C)c3)c2c1 | n | n | n | n | 72.8
CCCCNS(=O)(=O)c1ccc2nc(SCC(=O)Nc3ccccc3Cl)[nH]c2c1 | n | n | x | 56.4 | n
CCCN(CCC)C(=O)c1cc(-c2ccc3c(c2)OCO3)nc2ccccc12 | n | n | n | n | n
COc1ccc(OC)c(NC(=O)c2cc3c(Cl)nc4ccccc4c3s2)c1 | n | n | n | n | 72
Cc1ccc(F)cc1NC(=O)C12CC3CC(C1)CC(n1cnc([N+](=O)[O-])n1)(C3)C2 | n | n | n | n | 67
CC1CCN(C(=O)CCc2ccc(S(=O)(=O)NC(C)(C)C)cc2)CC1 | n | n | x | n | n
COc1ccc(/C=N/Nc2cc(C)nc(-n3nc(C)cc3C)n2)cc1 | n | 60 | x | n | 96
CCn1c(COc2cccc3cccnc23)nnc1SC(F)F | n | n | n | n | 82.5
CCC(C)(C)n1nnnc1C(c1ccc(F)cc1)N1CCC(C(N)=O)CC1 (stereo not given) | n | n | n | n | n
O=C(c1ccccc1)c1ccc(OCC(O)CN2CCOCC2)cc1 (stereo not given) | n | x | n | x | n
Cc1ccc(C)c(NC(=O)CSc2nnc(-c3n[nH]c4ccccc34)o2)c1 | n | n | n | n | 59.8
O=C(Nc1ccccc1N1CCOCC1)c1cccc([N+](=O)[O-])c1 | n | n | n | n | n
CCc1c(C)nc(Nc2nc(C)c3ccc(OC)cc3n2)[nH]c1=O | n | 62.4 | n | n | 94.1
CNC(=S)N1CCn2cccc2C1c1ccc(F)cc1 (stereo not given) | n | n | x | n | n
Cc1ccc2c(c1)C(c1ccccc1)C(=O)O2 (stereo not given) | n | x | n | n | x
COc1cccc(CN(C)C(=O)CCc2nnc(-c3ccsc3)o2)c1 | n | n | n | n | n
Cc1cc(=O)oc(C)c1C(=O)NC1CCCCCCC1 | n | n | n | n | n
CC1CCCN(CC(=O)Nc2ccc(S(=O)(=O)NC3CCCCC3)cc2)C1 (stereo not given) | n | 98.5 | n | n | n
SMILES | KCC2 mod | WT yeast gro inh | ROMK mod | m-calpain inh | Lmaj promast
Cc1sc(NC(=O)C2CCCCC2C(=O)O)c(C(N)=O)c1-c1ccc(C(C)(C)C)cc1 (stereo not given) | x | n | x | n | n
COc1ccc(CNC[C@@H](CCCCN(C)Cc2ccc(OC)cc2)N2C[C@H](c3ccccc3)N(CCc3ccc(Cl)c(Cl)c3)C(=O)C2=O)cc1 | n | n | x | n | 99.7
CCc1nnc(NC(=O)CSc2nnc(-c3ccccc3OC)n2-c2ccc(C)cc2)s1 | n | n | n | n | 56.7
Cn1nc(C(=O)Nc2nc3ccccc3[nH]2)ccc1=O | n | n | n | n | n
CC(Nc1cccc(F)c1)C(=O)Nc1ccc(S(N)(=O)=O)cc1 (stereo not given) | n | n | n | n | n
COc1cccc(CNC(=O)CCC2CCCN(Cc3cc4ccccc4o3)C2)c1 (stereo not given) | n | n | n | n | 80
CN(CCC#N)C(=S)Nc1ccc(Oc2ccccc2)cc1 | n | n | x | n | n
CCOc1ccccc1C1N=C(c2ccc(OC)cc2)CC(c2ccccc2O)N1 (stereo not given) | n | n | n | n | 51
O=C1/C(=C/c2ccncc2)CCC/C1=C\c1ccncc1 | n | 63.9 | -3.32 | n | 100.7
Cc1ccc(Sc2c(C)nn(C(=O)C3CC3)c2C)cc1 | n | 85 | x | n | n
Cc1ccc(S(=O)(=O)c2nnn3c2nc(N2CCCCC2)c2ccccc23)cc1 | n | n | x | n | 62
Cc1noc(C)c1C(=O)OCC(=O)C12CC3CC(CC(C3)C1)C2 | n | n | n | n | n
COc1ccc(F)cc1C(=O)C1CCCN(Cc2ccc3c(c2)OCCO3)C1 (stereo not given) | n | n | n | n | 104.0

Source: PubChem BioAssay (several laboratories)
